Drawing on PubChem BioAssay (Tox21), this text covers outcome and Potency for nine molecules.

The nature of test [1]: A CellTox Green Cytotoxicity Assay to monitor cytotoxicity in HepG2 cells - 8 hour (AID 1224890). Also: nearly all actives have a fitted effect of over 45% in size. In short, it runs like this: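 HepG2, 600 cells/well premixed w/ CellTox Green; 5 h settle, 37 C/5% CO2; pintool cpd add (DMSO); 37 C, 40 h; fluorescence read at 0, 8, 16, 24, 32, 40 h.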
A short description of test [2]: qHTS assay to identify small molecule antagonists of the estrogen receptor alpha (ER-alpha) signaling pathway using the BG1 cell line in the presence of 0.1 nM 17-beta-estradiol - cell viability counter screen (AID 1259241). Also: nearly all actives have a fitted effect of over 40% in size. In short, it runs like this:
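Cells were plated and left 24 hr, compounds in DMSO were pinned in, 17beta-estradiol was added to 0.1 nM final, and after 22 hr CellTiter-Fluor reagent was added for 30 min before fluorescence was read.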

The nature of test [3]: qHTS assay to identify small molecule antagonists of the androgen receptor (AR) signaling pathway using the MDA cell line in the presence of 0.5 nM R1881 - cell viability counter screen (AID 1259242). Also: nearly all actives have a fitted effect of over 45% in size. The method, boiled down:
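Live-cell protease fluorescence, CellTiter-Fluor, 30 min at 37C. Cells: MDA-kb2, 3,000/well, preincubated 5 hr. Compounds plus 0.5 nM R1881 final, 16 hr, 37C, 0% CO2.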

Test [4] concerns the target Estrogen receptor (Homo sapiens) (UniProt P03372). As to the kind of experiment: qHTS assay to identify small molecule antagonists of the estrogen receptor alpha (ER-alpha) signaling pathway using the BG1 cell line in the presence of 0.1 nM 17-beta-estradiol (AID 1259244). Also: nearly all actives have a fitted effect of over 50% in size. Also: potency is read from the fitted curve at half-maximal effect. The method, boiled down:
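Luminescence after ONE-Glo (30 min, room temperature) measured ERE-luciferase activity in VM7Luc4E2 cells treated 22 h with compound and 0.1 nM final 17beta-estradiol as stimulator.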
On the technique in general: Quantitative high-throughput screening tests each substance at several concentrations.

Test [5] is described as follows: qHTS assay to identify small molecule HDAC inhibitors (AID 1259364).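 Also: wild-type HCT-116 cells with endogenous class I/II HDAC activity; top concentration of the series differs between compounds; nearly all actives have a fitted effect of over 45% in size.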 The method, boiled down:
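HCT-116 (wild type), 1,500 cells/well, overnight; compound 2 hr 37C 5% CO2; HDAC-Glo I/II reagent 30 min RT; luminescence readout.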

Test [6] is described as follows: qHTS assay to identify small molecule HDAC inhibitors - cell viability counter screen (AID 1259365). Also: series mostly up to about 92 µM; nearly all actives have a fitted effect of over 50% in size. The method, boiled down: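 Counter screen in wild-type HCT-116 cells: compounds dissolved in DMSO are pin-transferred onto overnight-plated cells and left 2hr at 37C. ATP-based CellTiter-Glo luminescence then measures viable cells.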
Test [7] in a line: qHTS assay to identify small molecule agonists of the sonic hedgehog signaling (Shh) pathway - cell viability counter screen (AID 1259366). Also: nearly all actives have a fitted effect of over 50% in size. Also: potency is read from the fitted curve at half-maximal effect. In short, it runs like this: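 Cells are plated at 2,000 per well and left 4hr at 37C, 5% CO2 before compound addition. After 23hr of treatment, CellTiter-Fluor reagent is added for 1hr at 37C and fluorescence is measured.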
Test [8] can be described thus: qHTS assay to identify small molecule antagonists of the sonic hedgehog signaling (Shh) pathway - cell viability counter screen (AID 1259367). Also: nearly all actives have a fitted effect of over 55% in size. Also: potency is read from the fitted curve at half-maximal effect. The method, boiled down:
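CellTiter-Fluor signal in conditioned medium-stimulated 3T3 Gli1-Luc cells, 23 hr compound exposure, 37C.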

Test [9] can be described thus: qHTS assay to identify small molecule agonists of the sonic hedgehog signaling (Shh) pathway (AID 1259368; calls by dose curve;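 also: NIH/3T3-derived 3T3Gli1-Luc cells carrying a stable Gli1-driven firefly luciferase reporter; series mostly up to about 92 µM; nearly all actives have a fitted effect of over 15% in size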). The method, boiled down:
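Read-out: firefly luciferase luminescence from a Gli1 response element reporter stably integrated in NIH/3T3-derived 3T3Gli1-Luc cells, measured 30 min at room temperature after reagent addition. Compound exposure lasted 24 hr at 37 C, 5% CO2.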

The nature of test [10]: qHTS assay to identify small molecule antagonists of the sonic hedgehog signaling (Shh) pathway (AID 1259369; calls by dose curve; also: nearly all actives have a fitted effect of over 45% in size; also: potency is read from the fitted curve at half-maximal effect). The method, boiled down: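 Luminescence readout: firefly Luc under Gli1 response element in 3T3Gli1-Luc cells (NIH/3T3 clone). Antagonist mode, stimulation by conditioned medium; compound exposure 24hr at 37 C, 5% CO2.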
For test [11], the target named is Estrogen receptor beta (Homo sapiens) (UniProt Q92731). As to the kind of experiment: qHTS assay to identify small molecule agonists of the estrogen receptor beta (ER-beta) signaling pathway (AID 1259377; active = well fitted activation curve with a large enough effect in the signal ratio in the repeat runs, not every such curve was filed as active; the % refers to the signal ratio). The method, boiled down: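 Agonist mode cell assay in GripTite HEK293T cells expressing an ER-beta fusion that drives beta-lactamase from an Upstream Activator Sequence; 16 hr compound exposure at 37C, then 2 h LiveBLAzer B/G FRET substrate at room temperature, fluorescence read-out.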

Test [12] is described as follows: qHTS assay to identify small molecule agonists of the androgen receptor (AR) signaling pathway in the presence of an antagonist - cell viability counter screen (AID 1259379).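 Also: MDA-kb2 human breast cancer cells carrying an MMTV luciferase reporter; series mostly up to about 92 µM; nearly all actives have a fitted effect of over 25% in size.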 The method, boiled down:
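Viability counter screen: CellTiter-Fluor fluorescence, measured in the same wells as the luciferase read-out. MDA-kb2 cells, 3,000/well, with nilutamide at 3.0uM final and compounds at 15 concentrations, 16 hr at 37C, 0% CO2.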

The nature of test [13]: qHTS assay to identify small molecule agonists of the estrogen receptor beta (ER-beta) signaling pathway - cell viability counter screen (AID 1259380). Also: nearly all actives have a fitted effect of over 30% in size. The method, boiled down:
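Luminescence read-out (CellTiter-Glo, 30 min, room temp) taken in the same wells as the beta-lactamase reporter assay; ER-beta-UAS-bla HEK293T cells exposed to DMSO-dissolved compounds for 16 hr at 37C in 2% charcoal-stripped FBS medium.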

The nature of test [14]: qHTS assay to identify small molecule antagonists of the estrogen receptor beta (ER-beta) signaling pathway - cell viability counter screen (AID 1259382).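 Also: HEK293T cells carrying ER-beta-UAS-bla reporter stimulated with estradiol; series mostly up to about 92 µM; nearly all actives have a fitted effect of over 55% in size.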 In short, it runs like this:
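Luminescent ATP read-out (CellTiter-Glo, 30 min, RT) taken in the same wells as the bla reporter assay. HEK293T ER-beta-UAS-bla cells in 2% charcoal-stripped FBS were exposed to compounds with 1nM E2 for 16 hr at 37C.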

Test [15] deals with Estrogen receptor (Homo sapiens) (UniProt P03372). As to the kind of experiment: qHTS assay to identify small molecule agonists of the estrogen receptor alpha (ER-alpha) signaling pathway in the presence of an antagonist (AID 1259383; calls by dose curve; also: top concentration of the series differs between compounds; nearly all actives have a fitted effect of over 15% in size). The method, boiled down:
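Luciferase luminescence (ONE-Glo, 30min at room temperature) measured in VM7Luc4E2 cells after 22hr compound exposure at 15 concentrations, with 10.0nM ICI-182,780 final present; cells express endogenous ER-alpha and carry four EREs upstream of luciferase.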

Test [16] can be described thus: qHTS assay to identify small molecule agonists or antagonists of the thyroid stimulating hormone receptor (TSHR) signaling pathway - wild type cell line counter screen (AID 1259384; calls by dose curve). In short, it runs like this:
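Counter screen in untransfected Hek293: compounds (15-point titration, triplicate) plus phosphodiesterase inhibitor Ro20-1724 added after 18 h plating; 30 min RT. Intracellular cAMP via competitive d2/cryptate immunoassay, 1 h incubation.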

For test [17], the target named is Estrogen receptor beta (Homo sapiens) (UniProt Q92731). As to the kind of experiment: qHTS assay to identify small molecule antagonists of the estrogen receptor beta (ER-beta) signaling pathway (AID 1259378; active = well fitted inhibition curve with a large enough effect in the signal ratio in the repeat runs, not every such curve was filed as active; the % refers to the signal ratio). In short, it runs like this:
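Antagonist mode: compounds added to beta-lactamase reporter HEK293T ER-beta-UAS cells stimulated with E2 (1nM final), 16 hr at 37C. LiveBLAzer B/G FRET substrate, 2 hours room temperature, fluorescence read-out.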

Test [18] in a line: qHTS assay to identify small molecule phospholipidosis (PLD) inducers (AID 1259344; active = well fitted curve in the direction sought with a large enough effect; an effect the other way counts as inactive or inconclusive). The method, boiled down: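 Accumulated phospholipid, stained red by LipidTOX during 24 h compound treatment of HepG2 cells at 37 C, is quantified from images as pit number and intensity, normalised per cell using Hoechst-stained nuclei.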
In test [19] the target is Androgen receptor (Homo sapiens) (UniProt P10275). As to the kind of experiment: qHTS assay to identify small molecule antagonists of the androgen receptor (AR) signaling pathway using the MDA cell line in the presence of 0.5 nM R1881 (AID 1259243). Also: nearly all actives have a fitted effect of over 50% in size. In short, it runs like this: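 MDA-kb2, MMTV-luc (AR/GR elements); 3,000 cells/well; cpd + 0.5 nM R1881 final; 16 hr 37C, 0% CO2; ONE-Glo 30 min RT; luminescence.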

The target is the same in test [20]. As to the kind of experiment: qHTS assay to identify small molecule agonists of the androgen receptor (AR) signaling pathway in the presence of an antagonist (AID 1259381; calls by dose curve; also: nearly all actives have a fitted effect of over 15% in size). In short, it runs like this: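 Luciferase read-out (ONE-Glo, 30min room temperature) in MDA-kb2 MMTV-reporter cells; agonist mode run in presence of AR antagonist nilutamide, 3.0uM final. Compounds tested as 15-point series, 16hr exposure at 37C, 0% CO2.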

Inconclusive results are not listed. The source holds several records for some structures; these can differ, active in one and inactive in another. Active and inactive are the calls of the source. Unless noted, calls follow the shape of the dose curve; as a rule, active = well fitted curve in the direction sought with a large enough effect in the repeat runs; inconclusive = weak or mixed curves; inactive = no such curve, though single readings can be large; an effect the other way counts as inactive or inconclusive.

Chain of Androgen receptor (Homo sapiens) (P10275 whole entry, looked up): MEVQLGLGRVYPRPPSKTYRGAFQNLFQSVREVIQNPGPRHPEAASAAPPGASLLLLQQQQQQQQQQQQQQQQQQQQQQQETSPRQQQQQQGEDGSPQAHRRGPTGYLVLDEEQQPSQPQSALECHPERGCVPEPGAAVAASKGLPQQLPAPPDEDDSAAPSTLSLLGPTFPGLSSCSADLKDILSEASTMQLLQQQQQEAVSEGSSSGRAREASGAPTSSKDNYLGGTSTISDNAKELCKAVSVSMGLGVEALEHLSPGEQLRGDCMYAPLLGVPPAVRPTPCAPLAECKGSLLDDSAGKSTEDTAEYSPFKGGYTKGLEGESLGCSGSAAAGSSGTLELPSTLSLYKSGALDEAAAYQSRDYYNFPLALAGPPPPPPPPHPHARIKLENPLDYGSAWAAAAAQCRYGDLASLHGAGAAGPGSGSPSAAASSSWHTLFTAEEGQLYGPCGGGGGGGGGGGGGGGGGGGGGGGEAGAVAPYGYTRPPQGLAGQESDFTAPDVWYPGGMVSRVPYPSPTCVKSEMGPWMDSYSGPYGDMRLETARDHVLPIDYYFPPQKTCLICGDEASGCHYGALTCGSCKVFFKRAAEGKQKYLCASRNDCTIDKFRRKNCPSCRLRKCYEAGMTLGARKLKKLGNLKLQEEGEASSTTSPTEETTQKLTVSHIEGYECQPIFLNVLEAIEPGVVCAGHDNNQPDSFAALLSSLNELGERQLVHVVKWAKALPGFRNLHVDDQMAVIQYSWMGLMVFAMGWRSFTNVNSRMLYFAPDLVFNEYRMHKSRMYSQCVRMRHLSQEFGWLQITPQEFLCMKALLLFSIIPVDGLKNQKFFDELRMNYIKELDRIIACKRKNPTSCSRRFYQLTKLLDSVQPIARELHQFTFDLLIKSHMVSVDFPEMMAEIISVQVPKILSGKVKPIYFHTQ
Chain of Estrogen receptor beta (Homo sapiens) (Q92731 whole entry, looked up, the tested form may be a part): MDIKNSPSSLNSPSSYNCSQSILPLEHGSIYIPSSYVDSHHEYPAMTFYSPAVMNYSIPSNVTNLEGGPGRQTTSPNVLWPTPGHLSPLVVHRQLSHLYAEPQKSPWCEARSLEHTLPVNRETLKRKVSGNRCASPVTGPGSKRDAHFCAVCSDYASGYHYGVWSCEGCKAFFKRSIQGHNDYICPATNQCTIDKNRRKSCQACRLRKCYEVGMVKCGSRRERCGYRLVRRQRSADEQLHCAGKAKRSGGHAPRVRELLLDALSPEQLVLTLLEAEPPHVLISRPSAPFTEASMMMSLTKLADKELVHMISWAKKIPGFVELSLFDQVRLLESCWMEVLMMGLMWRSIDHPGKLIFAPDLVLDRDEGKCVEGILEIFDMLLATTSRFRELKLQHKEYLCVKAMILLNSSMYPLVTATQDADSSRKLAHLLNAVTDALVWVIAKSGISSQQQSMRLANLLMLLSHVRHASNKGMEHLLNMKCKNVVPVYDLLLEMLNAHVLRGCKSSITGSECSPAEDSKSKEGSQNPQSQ
Chain of Estrogen receptor (Homo sapiens) (P03372 whole entry, looked up): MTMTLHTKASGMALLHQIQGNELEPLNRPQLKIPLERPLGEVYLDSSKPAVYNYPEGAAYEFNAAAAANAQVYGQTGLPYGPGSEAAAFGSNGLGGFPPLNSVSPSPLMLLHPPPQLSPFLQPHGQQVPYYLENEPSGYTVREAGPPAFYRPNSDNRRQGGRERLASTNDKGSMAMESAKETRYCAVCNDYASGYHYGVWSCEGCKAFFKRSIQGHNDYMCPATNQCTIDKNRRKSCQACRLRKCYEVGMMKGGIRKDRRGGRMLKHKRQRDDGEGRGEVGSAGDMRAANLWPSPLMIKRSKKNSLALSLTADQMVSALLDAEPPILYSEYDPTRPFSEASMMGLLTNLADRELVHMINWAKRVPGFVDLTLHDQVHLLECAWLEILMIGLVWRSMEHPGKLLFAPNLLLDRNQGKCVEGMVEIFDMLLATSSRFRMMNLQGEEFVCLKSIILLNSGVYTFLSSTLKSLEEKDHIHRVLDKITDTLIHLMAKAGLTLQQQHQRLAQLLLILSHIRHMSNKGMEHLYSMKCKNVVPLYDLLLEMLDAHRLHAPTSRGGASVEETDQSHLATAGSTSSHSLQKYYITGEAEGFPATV

In the case of `CC(=O)OCc1ccco1`, the molecule was classed as inactive in [1], in test [6], in test [9], in test [14] and in test [16]. Also, the Potency result in test [2], in test [3], in test [4], in test [5], in test [7] and in [11] was “inactive” each time. The Potency entry in [12], in test [13] and in test [15] was “inactive” in each case. Further, the Potency is 68.2 µM (active) and inactive in test [8]; 1.53 µM (active) and inactive in test [10].
`COCCCN`: the molecule was called inactive in test [1], in test [6], in test [9], in [14] and in test [16]. The Potency result in [2], in [3], in test [4], in test [5], in test [7] and in test [8] was “inactive” in each case. For the same molecule, the Potency result in test [12], in test [13] and in test [15] was “inactive” each time.
Take `CCCCCCCO`: the molecule was called inactive in [1], in test [6], in test [9], in test [14] and in test [16]. Further, the Potency entry in test [2], in test [3], in [4], in test [5], in test [7] and in [8] was “inactive” each time. The Potency entry in [10], in test [11], in test [12], in test [13] and in test [15] was “inactive” each time.
Turning to `Cc1ccc(S(=O)(=O)N=C=O)cc1`, the molecule was classed as inactive in test [1], in test [6], in test [9], in test [14] and in [16]. Moreover, the Potency entry in [2], in test [3], in test [4], in test [5], in [11] and in test [17] was “inactive” each time. The Potency entry in test [12], in test [13] and in [15] was “inactive” throughout. Besides, the Potency in test [7] was 16.9 µM (active) and inactive; in test [8] it was 23.9 µM (active) and inactive; in [10], 6 µM (active) and inactive.
`Cc1ccc(C(C)C)c(O)c1`: the molecule was classed as inactive in test [1], in test [18], in test [6], in [9] and in test [14]. In addition, the Potency result in test [2], in test [3], in test [4], in [5], in [7] and in test [8] was “inactive” each time. Moreover, the Potency result in test [11], in [17], in test [12], in [13] and in [15] was “inactive” each time.
Take `COc1ccc(OC)cc1`: the molecule was classed as inactive in test [1], in [6], in [9], in [14] and in [16]. The Potency entry in test [2], in test [3], in test [4], in [5], in test [7] and in [8] was “inactive” throughout. Besides, the Potency entry in test [12], in test [13] and in [15] was “inactive” throughout.
Consider `CSc1ccc(Cl)cc1`, for which the molecule was classed as inactive in [1], in [6], in test [9], in test [14] and in test [16]. The Potency result in test [2], in [3], in test [19], in test [4], in test [5] and in test [7] was “inactive” in each case. Also, the Potency entry in test [8], in test [10], in test [11], in test [12], in test [13] and in [20] was “inactive” throughout. For the same molecule, the Potency result in test [15] is “inactive”.
As for `O=C(O)c1ccc(S(=O)(=O)N(Cl)Cl)cc1`, the call in test [1], in test [18], in test [6], in test [9], in [14] and in [16] was inactive. The Potency entry in test [2], in test [3], in test [5], in test [7], in [8] and in test [10] was “inactive” in each case. Also, the Potency entry in [11], in test [12] and in test [13] was “inactive” throughout. In addition, in test [4], the Potency was 38.8 µM (active) and inactive.
Consider `CCCCCCCCCCCCCCCC(=O)OC(C)C`, for which the call in test [1], in test [18], in test [6], in test [9] and in test [14] was inactive. The Potency entry in test [2], in [3], in test [5], in [7], in test [8] and in [11] was “inactive” throughout. Moreover, the Potency entry in test [12] and in test [13] was “inactive” throughout.
